In general, AC50 refers to the midpoint of the concentration-response curve, whichever way the signal moves.

These results are taken from PubChem BioAssay (EPA / NIEHS).

Structures are written as SMILES. The source made the active and inactive calls. Rule for the calls: active = hit-call score of the fitted dose curve at least 0.9, where 1 is the maximum; inactive = score below 0.9.

Experiment [1] can be described thus: ATG_E_Box_CIS: Attagene CIS-FACTORIAL HepG2 Assay for human Enhancer Box (E-box) (AID 2282936). Conditions: HepG2 E-box cis-reporter transcription, actives raise or lower the signal. In a few lines: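 DMSO served as negative control and baseline for bidirectional fitting. Human hepatoma HepG2 cells, transiently transfected with cis-reporter constructs, were dosed 24 h; reporter mRNA read by RT-PCR and capillary electrophoresis.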

Experiment [2] can be described thus: ATG_M_61_CIS: Attagene CIS-FACTORIAL HepG2 Assay for M61 Transcription Factor (Internal Marker) (AID 2282937). Conditions: HepG2 Attagene CIS-FACTORIAL M61 internal marker reporter; actives raise or lower the signal. The gist of the method: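 Fluorescence from labelled cDNA fragments, separated by capillary electrophoresis, quantifies reporter induction. HepG2 cells bearing transiently transfected cis-promoter MRTUs were incubated with test chemical for 24 h; DMSO defined baseline for gain/loss fitting.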

Experiment [3] can be described thus: ATG_EGR_CIS: Attagene CIS-FACTORIAL HepG2 Assay for human Early Growth Response 1 (EGR1) (AID 2282938). Particulars: HepG2 Attagene CIS-FACTORIAL EGR reporter mRNA; actives raise or lower the signal. In a few lines:
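Cell-based multiplex transcription assay: HepG2 carrying transfected cis-element reporter units, 24 h chemical treatment. Fluorescence from capillary electrophoresis of RT-PCR products gives mRNA levels; fitting is bidirectional relative to DMSO.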

Experiment [4] can be described thus: ATG_M_19_CIS: Attagene CIS-FACTORIAL HepG2 Assay for M19 Transcription Factor (Internal Marker) (AID 2282939). Particulars: HepG2 Attagene CIS-FACTORIAL M19 internal marker reporter; actives raise or lower the signal. The gist of the method: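 HepG2 cells transiently transfected with cis-regulated multiplexed reporter units, dosed 24 h. Reporter mRNA quantified by RT-PCR and capillary electrophoresis; internal background marker fitted bidirectionally versus DMSO.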

Experiment [5] can be described thus: ATG_Ets_CIS: Attagene CIS-FACTORIAL HepG2 Assay for human Erythroblast Transformation Specific (ETS) (AID 2282941). Particulars: HepG2 ETS cis-reporter transcription, actives raise or lower the signal. In a few lines:
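HepG2 cells transfected with multiple cis-regulated reporter units measuring endogenous ETS-driven transcription, 24 h after dosing. Reporter mRNA quantified by RT-PCR with capillary electrophoresis; bidirectional fit relative to DMSO.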

Experiment [6] has as its target Hepatocyte nuclear factor 3-beta (Homo sapiens) (UniProt Q9Y261). Put plainly: ATG_FoxA2_CIS: Attagene CIS-FACTORIAL HepG2 Assay for human Forkhead box A2 (FOXA2) (AID 2282942). Conditions: HepG2 cis-reporter transcription factor activity, 24 h; actives raise or lower the signal. In a few lines:
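In transiently transfected human HepG2 cells, promoter-driven reporter mRNA levels after 24 h chemical exposure are determined via RT-PCR with capillary electrophoresis. DMSO serves as baseline for bidirectional fitting.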

The nature of experiment [7]: ATG_FoxO_CIS: Attagene CIS-FACTORIAL HepG2 Assay for human Forkhead box O (FoxO) (AID 2282943). Particulars: HepG2 Attagene cis-reporter, FoxO element, mRNA; actives raise or lower the signal. The gist of the method:
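Endogenous transcription factor activity read from multiplexed cis-promoter reporter transcripts in transiently transfected HepG2, 24 h after dosing. Reporter RNA measured via RT-PCR plus capillary electrophoresis of FAM-labeled products; gain or loss relative to DMSO.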

The nature of experiment [8]: ATG_GATA_CIS: Attagene CIS-FACTORIAL HepG2 Assay for human GATA Binding Protein (AID 2282944). Conditions: HepG2 GATA cis-element reporter, Attagene multiplex mRNA; actives raise or lower the signal. In a few lines:
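HepG2 cells transiently transfected with multiplexed cis-element reporter units measure endogenous GATA activity; after 24 h compound exposure, reporter mRNA quantified by RT-PCR and capillary electrophoresis. Changes fitted in both directions vs DMSO.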

A short description of experiment [9]: ATG_GLI_CIS: Attagene CIS-FACTORIAL HepG2 Assay for human Zinc Finger Protein GLI1 (AID 2282945). Particulars: HepG2, Attagene cis-factorial reporter mRNA, GLI element; actives raise or lower the signal. In a few lines:
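Bidirectional curve fits relative to DMSO, using reporter mRNA levels from RT-PCR plus capillary electrophoresis. Cells were HepG2 transiently carrying cis-regulated reporter constructs, harvested 24 h after dosing.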

Experiment [10] can be described thus: ATG_M_32_CIS: Attagene CIS-FACTORIAL HepG2 Assay for M32 Transcription Factor (Internal Marker) (AID 2282949).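 Note: background control marker of the multiplexed CIS panel rather than a real target.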 Particulars: HepG2 Attagene cis-factorial M32 reporter, mRNA; actives raise or lower the signal. The gist of the method: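 Following 24 h chemical exposure of HepG2 cells transiently expressing cis-promoter reporter constructs, reporter transcript levels were determined by RT-PCR with fluorescent labelling and capillary electrophoresis, then fitted bidirectionally against DMSO.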

Experiment [11] can be described thus: ATG_M_06_CIS: Attagene CIS-FACTORIAL HepG2 Assay for M06 Transcription Factor (Internal Marker) (AID 2282950). Conditions: HepG2 Attagene CIS-FACTORIAL M06 internal marker reporter; actives raise or lower the signal. The gist of the method: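 Internal background marker within multiplexed cis-reporter HepG2 system. Cells transiently transfected, dosed 24 h; reporter mRNA measured by RT-PCR, HpaI digestion and capillary electrophoresis. Bidirectional fit relative to DMSO.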

Experiment [12] addresses Hypoxia-inducible factor 1-alpha (Homo sapiens) (UniProt Q16665). Put plainly: ATG_HIF1a_CIS: Attagene CIS-FACTORIAL HepG2 Assay for human Hypoxia Inducible Factor 1 (HIF1A) (AID 2282951). Conditions: HepG2 Attagene cis-factorial HIF1a reporter transcription; actives raise or lower the signal. In a few lines:
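In this multiplexed cell assay, HepG2 cells bearing transfected cis reporters are dosed for 24 h and reporter mRNA is read by RT-PCR plus capillary electrophoresis; signal increases and decreases are both scored against DMSO.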

In experiment [13] the target is Hepatocyte nuclear factor 6 (Homo sapiens) (UniProt Q9UBC0). Kind of experiment: ATG_HNF6_CIS: Attagene CIS-FACTORIAL HepG2 Assay for human Hepatocyte Nuclear Factor 6 (HNF6) (AID 2282952). Conditions: HepG2 Attagene cis-factorial HNF6 reporter transcription; actives raise or lower the signal. The gist of the method: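 HepG2 cells transiently transfected with cis-element-driven multiplexed reporter units measuring endogenous transcription factor activity. After 24 h exposure, reporter mRNA quantified by RT-PCR, FAM-labelled fragments and capillary electrophoresis; bidirectional fitting versus DMSO.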

Experiment [14] has as its target Heat shock factor protein 1 (Homo sapiens) (UniProt Q00613). Kind of experiment: ATG_HSE_CIS: Attagene CIS-FACTORIAL HepG2 Assay for human Heat Shock Transcription Factor 1 (HSE) (AID 2282953). Particulars: HepG2 HSE cis-reporter, Attagene RNA transcription; actives raise or lower the signal. In a few lines:
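HepG2 cells transfected with cis-promoter reporter units sensing endogenous transcription factor activity; reporter mRNA quantified 24 h post-dose by RT-PCR and capillary electrophoresis of 6-FAM-labelled products. Bidirectional fitting against DMSO.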

Experiment [15] is described as follows: ATG_MRE_CIS: Attagene CIS-FACTORIAL HepG2 Assay for human Metal Responsive Element (MRE) (AID 2282954). Conditions: HepG2 MRE cis-reporter transcription, Attagene multiplex; actives raise or lower the signal. In a few lines: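 After a 24 h chemical exposure, transiently transfected HepG2 cells yield RNA whose reporter sequences are amplified, FAM-labelled and sized by capillary electrophoresis. Curves are fitted bidirectionally relative to DMSO.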

The nature of experiment [16]: ATG_PBREM_CIS: Attagene CIS-FACTORIAL HepG2 Assay for human Phenobarbital-responsive Enhancer Module (PBREM) (AID 2282955). Conditions: HepG2 PBREM cis-reporter, Attagene multiplexed transcription; actives raise or lower the signal. The gist of the method: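 After a 24 h incubation with test chemical, transfected HepG2 cells yield total RNA; reporter-specific RT-PCR products are fluorescently labelled, HpaI-digested and resolved by capillary electrophoresis against ROX size standards.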

Experiment [17] can be described thus: ATG_GRE_CIS: Attagene CIS-FACTORIAL HepG2 Assay for human Glucocorticoid Response Elements (GRE) (AID 2282947). Conditions: HepG2 GRE cis-reporter, Attagene multiplex mRNA; actives raise or lower the signal. In a few lines: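 Assay uses human hepatoma HepG2 cells transfected with cis-promoter reporter units, exposed 24 h. mRNA from reporters detected by RT-PCR plus capillary electrophoresis; DMSO serves as negative control and baseline.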

A short description of experiment [18]: ATG_ISRE_CIS: Attagene CIS-FACTORIAL HepG2 Assay for human Interferon Regulatory Factor 1 (IRF1) binding to an Interferon-Stimulated Response Element (ISRE) (AID 2282948). Conditions: HepG2 ISRE cis-reporter (Attagene), mRNA transcription readout; actives raise or lower the signal. The gist of the method: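 Transiently transfected HepG2 cells carrying cis-element reporter units, dosed 24 hours. Reporter mRNA quantified by RT-PCR, fluorescent primer extension, HpaI digestion and capillary electrophoresis. Bidirectional fitting relative to DMSO.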

Sequence of Hypoxia-inducible factor 1-alpha (Homo sapiens) (Q16665 whole entry, looked up): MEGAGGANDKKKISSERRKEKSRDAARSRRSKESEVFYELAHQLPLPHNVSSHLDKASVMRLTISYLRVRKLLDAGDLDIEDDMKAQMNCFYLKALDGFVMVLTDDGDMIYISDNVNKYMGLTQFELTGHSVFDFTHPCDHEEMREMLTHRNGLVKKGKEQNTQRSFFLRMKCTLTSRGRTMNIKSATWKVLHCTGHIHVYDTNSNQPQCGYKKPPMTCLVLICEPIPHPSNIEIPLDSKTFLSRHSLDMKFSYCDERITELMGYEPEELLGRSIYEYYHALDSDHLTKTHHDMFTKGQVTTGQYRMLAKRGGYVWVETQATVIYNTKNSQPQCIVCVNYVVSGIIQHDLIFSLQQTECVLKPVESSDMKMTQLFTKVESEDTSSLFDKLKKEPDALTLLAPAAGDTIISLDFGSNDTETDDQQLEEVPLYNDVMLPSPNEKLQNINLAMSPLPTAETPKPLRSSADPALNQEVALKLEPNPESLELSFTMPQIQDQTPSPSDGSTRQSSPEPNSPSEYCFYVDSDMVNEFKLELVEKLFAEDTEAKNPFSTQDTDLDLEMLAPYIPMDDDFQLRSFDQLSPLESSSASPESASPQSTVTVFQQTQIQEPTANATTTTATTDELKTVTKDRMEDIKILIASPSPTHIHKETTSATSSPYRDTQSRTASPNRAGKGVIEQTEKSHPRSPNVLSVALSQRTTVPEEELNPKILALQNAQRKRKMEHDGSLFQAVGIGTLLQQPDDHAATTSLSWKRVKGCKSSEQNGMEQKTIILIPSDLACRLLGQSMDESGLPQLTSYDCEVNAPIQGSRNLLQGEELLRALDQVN
Sequence of Heat shock factor protein 1 (Homo sapiens) (Q00613 whole entry, looked up): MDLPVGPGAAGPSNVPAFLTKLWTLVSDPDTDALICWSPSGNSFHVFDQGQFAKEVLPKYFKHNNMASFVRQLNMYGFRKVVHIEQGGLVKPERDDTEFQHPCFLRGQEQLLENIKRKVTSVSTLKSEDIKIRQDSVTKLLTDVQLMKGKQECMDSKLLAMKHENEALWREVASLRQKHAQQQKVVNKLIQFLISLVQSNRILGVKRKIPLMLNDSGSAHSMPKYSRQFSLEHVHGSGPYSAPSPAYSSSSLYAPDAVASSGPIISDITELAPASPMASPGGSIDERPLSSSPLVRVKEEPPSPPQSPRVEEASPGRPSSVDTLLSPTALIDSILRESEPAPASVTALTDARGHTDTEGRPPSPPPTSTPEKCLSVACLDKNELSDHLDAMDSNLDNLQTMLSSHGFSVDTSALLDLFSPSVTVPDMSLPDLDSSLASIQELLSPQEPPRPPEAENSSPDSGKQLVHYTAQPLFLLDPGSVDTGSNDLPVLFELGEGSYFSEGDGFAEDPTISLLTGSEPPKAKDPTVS
Sequence of Hepatocyte nuclear factor 6 (Homo sapiens) (Q9UBC0 whole entry, looked up, the tested form may be a part): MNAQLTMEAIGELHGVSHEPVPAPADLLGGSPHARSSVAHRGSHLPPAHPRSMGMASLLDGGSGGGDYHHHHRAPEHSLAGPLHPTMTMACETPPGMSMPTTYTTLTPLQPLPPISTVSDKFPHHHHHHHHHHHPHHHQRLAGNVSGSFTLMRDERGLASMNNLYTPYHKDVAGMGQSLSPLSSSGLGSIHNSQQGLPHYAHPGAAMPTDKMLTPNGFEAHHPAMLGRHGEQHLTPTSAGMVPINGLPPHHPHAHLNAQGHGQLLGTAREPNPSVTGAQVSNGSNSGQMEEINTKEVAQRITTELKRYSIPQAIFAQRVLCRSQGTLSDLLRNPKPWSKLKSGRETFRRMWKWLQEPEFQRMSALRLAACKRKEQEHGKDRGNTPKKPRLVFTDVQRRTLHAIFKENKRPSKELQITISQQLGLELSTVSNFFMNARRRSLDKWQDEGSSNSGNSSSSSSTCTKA
Sequence of Hepatocyte nuclear factor 3-beta (Homo sapiens) (Q9Y261 whole entry, looked up): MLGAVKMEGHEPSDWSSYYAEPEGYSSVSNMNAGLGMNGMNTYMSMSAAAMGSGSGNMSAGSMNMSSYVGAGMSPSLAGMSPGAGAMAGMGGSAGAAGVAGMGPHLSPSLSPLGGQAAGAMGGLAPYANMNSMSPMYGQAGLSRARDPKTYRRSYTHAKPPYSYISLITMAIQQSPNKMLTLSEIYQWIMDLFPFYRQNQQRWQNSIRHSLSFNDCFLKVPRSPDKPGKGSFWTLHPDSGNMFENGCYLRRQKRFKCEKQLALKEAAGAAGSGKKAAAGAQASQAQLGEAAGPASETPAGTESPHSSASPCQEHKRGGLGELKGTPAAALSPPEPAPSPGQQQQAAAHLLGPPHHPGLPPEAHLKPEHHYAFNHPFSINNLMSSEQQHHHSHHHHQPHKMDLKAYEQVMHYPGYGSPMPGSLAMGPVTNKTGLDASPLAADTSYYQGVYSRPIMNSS

As for `CC1=NNC(=O)N(/N=C/c2cccnc2)C1`, the result in [1], in [2], in experiment [3], in [4], in [5] and in experiment [6] was inactive. In addition, the outcome in experiment [7], in experiment [8], in [9], in [10], in experiment [11] and in [12] was inactive. The compound was called inactive in experiment [13], in experiment [14] and in experiment [15].

As for `S=C1NCCN1`, the result in experiment [1], in experiment [2], in [3], in [4], in experiment [5] and in [6] was inactive. The compound was classed as inactive in [7], in experiment [8], in experiment [9], in experiment [10], in [11] and in [12]. The call in experiment [13], in [14] and in experiment [15] was inactive.

Consider `CON=C(C(=O)OC)c1ccccc1CON=C(C)c1cccc(C(F)(F)F)c1`, for which the values for the AC50 in [1], in experiment [14] and in [15] were 12.5 µM (active), 24.1 µM (active) and 68.9 µM (active), respectively. The compound was called inactive in [2], in [3], in experiment [4], in [5], in [6] and in [7]. Besides, the call in [8], in [9], in experiment [10], in experiment [11], in [13] and in [16] was inactive.

Turning to `CCCCN(CC)c1c([N+](=O)[O-])cc(C(F)(F)F)cc1[N+](=O)[O-]`, the result in [1], in [2], in experiment [3], in experiment [4], in experiment [5] and in experiment [6] was inactive. The call in experiment [7], in [8], in [9], in [17], in experiment [18] and in experiment [10] was inactive. In addition, the call in experiment [11], in experiment [12], in experiment [13], in [14] and in [15] was inactive. Besides, the AC50 in [16] was 14.9 µM (active).

As for `CCc1cccc(C)c1N(C(=O)CCl)C(C)COC` (stereo not given), the outcome in [1], in experiment [2], in experiment [3], in experiment [4], in experiment [5] and in experiment [6] was inactive. The compound was classed as inactive in experiment [7], in [8], in experiment [9], in experiment [10], in experiment [11] and in [13]. Also, the compound was classed as inactive in [14] and in experiment [15]. For the same compound, the AC50 in [16] is 7.5 µM (active).

For `CCOP(=S)(OCC)OC(Cl)C(Cl)(Cl)Cl` (stereo not given), the result in experiment [1], in [2], in experiment [3], in experiment [4], in experiment [5] and in experiment [6] was inactive. In addition, the call in experiment [7], in experiment [8], in [9], in [17], in experiment [18] and in experiment [10] was inactive. Besides, the call in experiment [11], in experiment [12], in [13], in experiment [14] and in [16] was inactive. In addition, the AC50 in experiment [15] was 32.9 µM (active).

For the compound `CCC(=NOC/C=C/Cl)C1=C(O)CC(C2CCOCC2)CC1=O` (stereo not given), the outcome in [1], in experiment [2], in experiment [3], in experiment [4], in experiment [5] and in experiment [6] was inactive. Further, the outcome in experiment [7], in experiment [8], in experiment [9], in experiment [17], in experiment [18] and in experiment [10] was inactive. The compound was called inactive in experiment [11], in [13], in [14], in [15] and in [16].

In the case of `CCOP(=S)(OCC)SCCSCC`, the result in experiment [1], in [2], in experiment [3], in experiment [4], in [5] and in [6] was inactive. Besides, the result in experiment [7], in experiment [8], in experiment [9], in [18], in experiment [10] and in experiment [11] was inactive. The call in experiment [13], in experiment [14] and in experiment [15] was inactive. For the same compound, the values for the AC50 in experiment [17] and in experiment [16] were 15.4 µM (active) and 30.5 µM (active), respectively.
